# Test results as given in PubChem BioAssay.
# “And” between values parts separate entries of the source, which are not always exact repeats. Equal values may be shown once. The source made the active and inactive calls. Rule as the data show it, unless noted: active = inhibition above about 80%; inactive = the rest.
# What was measured:
# [1] = hESC survival regulators, cell-based (AID 493140; call rule not given here;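 also: cells exposed to compounds for four days before counting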); details: human embryonic stem cell survival screen; stronger effect = higher value
# [2] = liver-stage malaria parasite growth inhibition, primary screen, cell-based, HepG2, luciferase luminescence, HepG2 viability (AID 624349; in the data active = parasite load remaining mostly below about 12%, no sharp cut-off; inactive = mostly above about 10%;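 also: 100% = mean of DMSO negative control wells on the same plate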); details: P. berghei liver stage in HepG2, luciferase luminescence, concentration not given here; parasite load remaining: stronger effect = lower value; viability: measured here: HepG2 viability without parasites
# [3] = sensitizers of A549 cells to miR-34 induction, primary screen, imaging, A549 dox-inducible miR-34, nuclei and caspase counts (AID 1347080;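 active = compounds whose cell count with miR-34 switched on is under 0.7 times the count with it off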); details: A549 miR-34 inducible, Hoechst nuclei count, 48 h
# [4] = survival rescue of mitochondrial mutant cells in low glucose, primary screen, MELAS cybrids, Rieske KO mouse fibroblasts, CellTiter-Glo (AID 1508586;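 active = mean z-score across replicates of 1.96 or higher in either the MELAS or the Rieske mutant cell line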;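 also: z relative to plate mean and SD of compound and empty wells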)
# [5] = LFS_MB_P medulloblastoma growth inhibition, cell-based, chromothripsis tumors, cisplatin or BGB combos (AID 1671449); details: LFS_MB_P medulloblastoma cells;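 also: cells exposed for 96 hours; 0% = vehicle DMSO and 100% = killing by high DMSO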
# [6] = HDN33 neuroblastoma growth inhibition, cell-based, chromothripsis tumors, cisplatin or BGB combos (AID 1671450); details: HDN33 neuroblastoma cells, stronger effect = higher value;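 also: cells exposed to compound for four days; 0% = vehicle DMSO and 100% = cell killing by high DMSO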
# [7] = ICB984 medulloblastoma cell growth inhibition, synergistic combos for chromothripsis tumors, cisplatin or BGB combos (AID 1671451; call rule not given here;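 also: cells exposed for 96 hours before readout; 0% = vehicle DMSO and 100% = killing by high DMSO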); details: ICB984 medulloblastoma cells, drug combinations, stronger effect = higher value
# [8] = LFS_MB_1R medulloblastoma cell growth inhibition, synergistic combos for chromothripsis tumors, cisplatin or BGB combos (AID 1671452); details: LFS_MB_1R medulloblastoma cells, stronger effect = higher value;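 also: cells exposed for 96 hours before readout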
# [9] = HTB85 osteosarcoma cell growth inhibition, synergistic combos for chromothripsis tumors, BGB or cisplatin IC20 combos (AID 1671453); details: HTB85 osteosarcoma cells, drug combinations, stronger effect = higher value;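 also: cells exposed for 96 hours before readout; 0% = vehicle DMSO and 100% = high DMSO killing control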
# [10] = CRL2098 osteosarcoma cell growth inhibition, synergistic combos for chromothripsis tumors, BGB or cisplatin IC20 combos (AID 1671454); details: CRL2098 osteosarcoma cells, drug combinations, stronger effect = higher value;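 also: cells exposed for 96 h before readout; 0% = vehicle DMSO and 100% = killing by high DMSO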
# [11] = HD-MB03 medulloblastoma cell growth inhibition, synergistic combos for chromothripsis tumors, BGB or cisplatin IC20 combos (AID 1671455; in the data active = inhibition above about 83%;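 also: 0% = vehicle DMSO and 100% = high DMSO as cytotoxic control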); details: HD-MB03 medulloblastoma cells, stronger effect = higher value
# [12] = UWB1.289 ovarian carcinoma cell growth inhibition, synergistic combos for chromothripsis tumors, BGB or cisplatin combos (AID 1671456); details: UWB1.289 ovarian carcinoma cells, stronger effect = higher value;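 also: cells exposed to compound for four days; 0% = vehicle DMSO and 100% = killing by high DMSO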
# [13] = LFS_MB_2R medulloblastoma cell growth inhibition, synergistic combos for chromothripsis tumors, cisplatin combos (AID 1671457); details: LFS_MB_2R medulloblastoma cells, stronger effect = higher value;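 also: cells exposed to compound for four days before readout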
# [14] = MDA-MB-436 breast carcinoma cell growth inhibition, synergistic combos for chromothripsis tumors, BGB or cisplatin combos (AID 1671458; call rule not given here;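 also: cells exposed for 96 hours; 0% = vehicle DMSO and 100% = killing by high DMSO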); details: MDA-MB-436 breast carcinoma growth inhibition, drug combinations, stronger effect = higher value
# [15] = UWB1.289_BRCA1 ovarian cancer growth, cell-based, BGB or cisplatin combinations (AID 1671459); details: UWB1.289 BRCA1 ovarian carcinoma, drug combinations, stronger effect = higher value
# [16] = human astrocyte viability loss, single and combined drugs, cytotoxicity control for chromothriptic childhood tumor combination screen, cell-based, BGB or cisplatin IC20 combos (AID 1671460); details: Human astrocytes, drug combinations, stronger effect = higher value;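 also: cells exposed to compounds for 96 hours before viability readout; 0% = vehicle and 100% = killing control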
# [17] = growth inhibition of BT084 medulloblastoma cells, cell-based, ICGC_MB145, cisplatin and BGB IC40 combos (AID 1671461); details: drug combinations, stronger effect = higher value;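 also: cells exposed to drugs for 96 hours; 0% = vehicle DMSO and 100% = high DMSO full killing control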
# [18] = growth inhibition of RCMB18 medulloblastoma cells, cell-based, cisplatin and BGB IC40 combos (AID 1671462); details: stronger effect = higher value;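 also: cells exposed to compound for four days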
# [19] = growth inhibition of CRL1545 osteosarcoma cells, cell-based, cisplatin and BGB IC20 combos (AID 1671464); details: stronger effect = higher value;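 also: cells exposed to compound for 96 hours before readout; 0% = vehicle DMSO and 100% = high DMSO killing control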
# [20] = stronger effect = lower value, cell number ratio, induced over uninduced
# [21] = measured here: relative caspase fold change +Dox/-Dox
# [22] = measured here: total cells with miR-34 induction, stronger effect = lower value
# [23] = measured here: total cells without miR-34 induction
# [24] = MELAS cybrid survival, CellTiter-Glo 48 h, stronger effect = higher value
# [25] = Rieske KO mouse fibroblast survival, CellTiter-Glo 72 h
# [26] = measured here: combination with BGB IC40, at 0.05 µM
# [27] = measured here: with BGB IC20 combination, at 0.5 µM
# [28] = measured here: with cisplatin IC20 combination, at 0.5 µM
# [29] = measured here: combination with cisplatin, at 0.5 µM
# [30] = measured here: combination with cisplatin, at 5 µM
structure (smiles),measurement,setting,value
CNCCC=C1c2ccccc2C=Cc2ccccc21,survival,[1],0.833 (inactive)
same,parasite load remaining,[2],45.3% (inactive) and 67.3% (inactive)
same,viability,[2],45.5% and 71.9%
same,fold change,[3]; [20],0.862 (inactive)
same,fold change,[3]; [21],1.27
same,cell count,[3]; [22],6810
same,cell count,[3]; [23],7910
same,z-score,[4]; [24],0.194 (inactive)
same,z-score,[4]; [25],0.365
COc1ccc2c(c1)N(C[C@H](C)CN(C)C)c1ccccc1S2,survival,[1],1.83 (inactive)
same,parasite load remaining,[2],76.2% (inactive)
same,viability,[2],87.8%
same,fold change,[3]; [20],0.88 (inactive)
same,fold change,[3]; [21],1.53
same,cell count,[3]; [22],7810
same,cell count,[3]; [23],8880
same,z-score,[4]; [24],-1.21 (inactive)
same,z-score,[4]; [25],-0.494
C=CCOc1ccccc1OCC(O)CNC(C)C (centres undefined),survival,[1],7.17 (inactive)
same,parasite load remaining,[2],73.5% (inactive)
same,viability,[2],76.9%
same,fold change,[3]; [20],0.94 (inactive)
same,fold change,[3]; [21],0.727
same,cell count,[3]; [22],9530
same,cell count,[3]; [23],10100
same,z-score,[4]; [24],0.73 (inactive)
same,z-score,[4]; [25],0.111
CCCC1C(=O)N2C(N(C)C)=Nc3ccc(C)cc3N2C1=O (centres undefined),survival,[1],9.17 (inactive)
same,parasite load remaining,[2],172% (inactive)
same,viability,[2],71.8%
same,fold change,[3]; [20],0.881 (inactive)
same,fold change,[3]; [21],0.721
same,cell count,[3]; [22],8830
same,cell count,[3]; [23],10000
same,z-score,[4]; [24],0.00688 (inactive)
same,z-score,[4]; [25],-0.91
Nc1nc(=S)c2ncn([C@@H]3O[C@H](CO)[C@@H](O)[C@H]3O)c2[nH]1,survival,[1],1.25 (inactive)
same,parasite load remaining,[2],64.1% (inactive) and 72.9% (inactive)
same,viability,[2],36.6% and 69.4%
same,fold change,[3]; [20],1.04 (inactive)
same,fold change,[3]; [21],1.52
same,cell count,[3]; [22],2980
same,cell count,[3]; [23],2870
same,z-score,[4]; [24],3.35 (active)
same,z-score,[4]; [25],-0.524
CN(C)CC(=O)Nc1ccc2[nH]c(=O)c3ccccc3c2c1,fold change,[3]; [20],0.941 (inactive) and 0.916 (inactive)
same,fold change,[3]; [21],0.694 and 0.571
same,cell count,[3]; [22],5000 and 7760
same,cell count,[3]; [23],5310 and 8470
same,z-score,[4]; [24],-0.15 (inactive) and -0.352 (inactive)
same,z-score,[4]; [25],-0.197 and 0.819
same,inhibition,"[5]; at 0.5 µM, stronger effect = higher value",-18.5% (inactive) and -17% (inactive) and -7.46% (inactive)
same,inhibition,"[5]; measured here: combination with BGB IC20, at 0.005 µM",12.4% and -8.96% and -31.5%
same,inhibition,"[5]; measured here: combination with BGB IC40, at 0.005 µM",-19.5% and -21.6% and -39.4%
same,inhibition,[5]; [26],-14.8% and -27.5% and -40.5%
same,inhibition,"[5]; measured here: combination with cisplatin, at 0.5 µM, stronger effect = higher value",-45.3% and -39.5% and -30.4%
same,inhibition,"[5]; measured here: combination with cisplatin, at 5 µM, stronger effect = higher value",4.17% and -17.8% and -4.6%
same,inhibition,"[6]; BGB combo, at 5 µM",7.32% and -6.67% and -9.33%
same,inhibition,[6]; at 0.5 µM,6.02% (inactive) and -1.05% (inactive) and -19% (inactive)
same,inhibition,"[6]; cisplatin combo, at 5 µM",17.1% and 1.58% and -10.8%
same,inhibition,[6]; [27],-3% and -3.63% and -21.1%
same,inhibition,[6]; [28],16.9% and 5.73% and -18.5%
same,inhibition,"[6]; single agent, at 5 µM",15.5% and 10.2% and 30.1%
same,inhibition,"[7]; BGB IC20 combo, at 0.005 µM",-13.3% and -2.95% and -7.79%
same,inhibition,"[7]; BGB IC40 combo, at 0.005 µM",-17% and -47.2% and -17.2%
same,inhibition,"[7]; BGB IC40 combo, at 0.05 µM",-0.058% and 4.16% and -0.711%
same,inhibition,[7]; at 0.5 µM,-28.4% (inactive) and -20.4% (inactive) and -5.86% (inactive)
same,inhibition,"[7]; cisplatin combo, at 0.05 µM",-2.85% and 1.48% and -4.33%
same,inhibition,"[7]; cisplatin combo, at 0.5 µM",-27.2% and -5.09% and 16.6%
same,inhibition,"[7]; cisplatin combo, at 5 µM",-20% and -21% and -0.405%
same,inhibition,"[7]; measured here: 5 uM single agent, at 5 µM",-18.7% and -14.3% and -10.6%
same,inhibition,[8]; at 0.5 µM,-13.8% (inactive) and -13.5% (inactive) and -14% (inactive)
same,inhibition,[8]; [26],-3.83% and -23.1% and -25.7%
same,inhibition,[8]; [29],0.486% and -10.2% and -9.3%
same,inhibition,[8]; [30],-18.1% and 3.23% and -15.4%
same,inhibition,[9]; at 0.5 µM,-2.64% (inactive) and 6.11% (inactive) and -9.79% (inactive)
same,inhibition,"[9]; measured here: with BGB IC20, at 0.5 µM",-8.36% and -5.68% and -25.9%
same,inhibition,"[9]; measured here: with BGB IC20, at 5 µM",-24.1% and 8.44% and -2.25%
same,inhibition,"[9]; measured here: with cisplatin IC20, at 0.5 µM",-8.52% and 5.14% and 3.46%
same,inhibition,"[9]; measured here: with cisplatin IC20, at 5 µM",-29.8% and -39.5% and -46.8%
same,inhibition,"[9]; single agent, at 5 µM",1.63% and -7.42% and 3.8%
same,inhibition,[10]; at 0.5 µM,-36.8% (inactive) and -23.4% (inactive) and -51.4% (inactive)
same,inhibition,"[10]; measured here: combination with BGB at IC20, at 0.5 µM",-71.3% and -23.5% and -26.5%
same,inhibition,"[10]; measured here: combination with cisplatin at IC20, at 0.5 µM",-19% and -5.62% and -82%
same,inhibition,[11]; at 0.5 µM,-0.31% (inactive) and -9.88% (inactive) and -18.4% (inactive)
same,inhibition,"[11]; measured here: combo with BGB at IC20, at 0.5 µM",0.82% and -0.47% and -22%
same,inhibition,"[11]; measured here: combo with cisplatin at IC20, at 0.5 µM",-8.4% and -20.4% and -29.9%
same,inhibition,[12]; at 0.5 µM,3.12% (inactive) and 0.71% (inactive) and -1.11% (inactive)
same,inhibition,"[12]; measured here: inhibition with BGB combination, at 0.05 µM",-1.46% and -11.5% and -12.3%
same,inhibition,"[12]; measured here: inhibition with cisplatin combination, at 0.05 µM",-5.87% and -5.94% and -12.4%
same,inhibition,[13]; at 0.5 µM,-1.17% (inactive) and -17.8% (inactive) and -26.4% (inactive)
same,inhibition,[13]; [29],-1.41% and -14.7% and -24.5%
same,inhibition,[13]; [30],-64% and -69.6% and -24.6%
same,inhibition,[14]; at 0.5 µM,-4.41% (inactive) and -15.5% (inactive) and -5.43% (inactive)
same,inhibition,"[14]; measured here: BGB combination, at 0.5 µM",-3.67% and -13.7% and -14%
same,inhibition,"[14]; measured here: BGB combination, at 5 µM",-15.9% and -32.7% and -34.6%
same,inhibition,"[14]; measured here: cisplatin combination, at 0.5 µM",-8.29% and -33% and -6.83%
same,inhibition,"[14]; measured here: cisplatin combination, at 5 µM",-17.2% and -39.2% and -6.55%
same,inhibition,"[15]; BGB combination, concentration series, at 5 µM",-7.67% and -9.61% and 17%
same,inhibition,[15]; at 0.5 µM,1.59% (inactive) and -0.05% (inactive) and -1.7% (inactive)
same,inhibition,"[15]; cisplatin combination, concentration series, at 5 µM",16.4% and 6.78% and -0.772%
same,inhibition,[16]; at 0.5 µM,0.7% (inactive) and -7.07% (inactive) and 10.3% (inactive)
same,inhibition,"[16]; measured here: combo with BGB IC20, at 0.5 µM",-4.06% and -11% and -10.6%
same,inhibition,"[16]; measured here: combo with cisplatin IC20, at 0.5 µM",6.3% and -10.6% and 20.9%
same,inhibition,[17]; at 0.5 µM,-5% (inactive) and -17.7% (inactive) and -25% (inactive)
same,inhibition,"[17]; cisplatin combination, at 0.5 µM",-11% and 0.828% and -68.7%
same,inhibition,"[17]; cisplatin combination, at 5 µM",-4.17% and -13.1% and -46%
same,inhibition,"[17]; measured here: BGB IC40 combination 0.05 uM, at 0.05 µM",25% and 2.93% and -19.8%
same,inhibition,"[17]; single agent, at 5 µM",-11.5% and -8.61% and -15%
same,inhibition,[18]; at 0.5 µM,-10.8% (inactive) and -26% (inactive) and -30.1% (inactive)
same,inhibition,"[18]; cisplatin combo, at 5 µM",-47.6% and -22.2% and -34.1%
same,inhibition,"[18]; measured here: BGB IC40 combination, at 0.05 µM",1.7% and -24.6% and -7.83%
same,inhibition,[18]; [29],-0.146% and -31.4% and -63.1%
same,inhibition,"[18]; single agent, at 5 µM",-17.1% and -32.1% and -45.8%
same,inhibition,[19]; at 0.5 µM,-19.1% (inactive) and 4.9% (inactive) and -4.49% (inactive)
same,inhibition,[19]; [27],-45.9% and 5.19% and -19.6%
same,inhibition,[19]; [28],-8.03% and 2.6% and 1.49%
same,inhibition,"[19]; single agent, at 0.05 µM",18.8% and -30.7% and 29.1%
same,inhibition,"[19]; single agent, at 5 µM",-20.3% and -21.7% and -53.8%
